{"source": "PubChem BioAssay (NCATS)", "note": "Results filed as inconclusive are left out. The source made the active and inactive calls. Unless noted, calls come from the whole dose curve. % is set by controls: 0 for no effect and ±100 for the full control effect.", "data": [{"system": "not listed separately", "assay": "qHTS for Inhibitors of the Functional Ribonucleoprotein Complex (vRNP) of Lassa (LASV) Arenavirus: Viability assay - alamar blue signal for LASV Primary Screen (AID 1347083; calls by dose curve; tested in HEK293 reporter line; note: nearly all actives have a fitted effect of over 80% in size)", "settings": "cell viability, alamar blue fluorescence (LASV minigenome counter-screen); series mostly up to 57.5 µM; activity change, negative = reduced viability: at the top concentration", "values": [{"smiles": "C=C[C@@H]1CN2CCC1C[C@@H]2C(O)c1ccnc2ccc(OC)cc12", "note": "(stereo not given in full)", "activity change, negative = reduced viability": "-1.24% (inactive)"}, {"smiles": "COc1cc(/C=C/C(=O)OC2CC3CCC2(C)C3(C)C)ccc1O", "note": "(stereo not given)", "activity change, negative = reduced viability": "18.4% (inactive)"}, {"smiles": "COc1cc(O)c2c(c1)C(=O)c1cc(C)cc(O)c1C2=O", "activity change, negative = reduced viability": "-0.943% (inactive)"}, {"smiles": "NC1CCC(Nc2nc(Nc3ccc(C(=O)N4CCCCC4)cc3)c3ncn(-c4cccc(F)c4)c3n2)CC1", "note": "(stereo not given)", "activity change, negative = reduced viability": "-18.1% (inactive)"}, {"smiles": "NC(=O)NN=Cc1ccc([N+](=O)[O-])o1", "activity change, negative = reduced viability": "-22.2% (inactive)"}, {"smiles": "CCOC(=O)O[C@]1(C(=O)OCCl)CC[C@@H]2[C@H]3CCC4=CC(=O)C=C[C@]4(C)[C@@H]3[C@@H](O)C[C@@]21C", "activity change, negative = reduced viability": "-10.7% (inactive)"}, {"smiles": "O=C(NCc1ccccc1)[C@H](Cc1ccccc1)NC(=O)[C@@H]1O[C@@H]1C(=O)NCCc1ccc(O)cc1", "activity change, negative = reduced viability": "1.33% (inactive)"}, {"smiles": "C[N+]1(C)[C@@H]2C[C@@H](OC(=O)C(O)(c3cccs3)c3cccs3)C[C@H]1[C@@H]1O[C@@H]12", "activity change, negative = reduced viability": "2.46% (inactive)"}, {"smiles": "O=C(CS(=O)Cc1ccco1)NCC=CCOc1cc(CN2CCCCC2)ccn1", "note": "(stereo not given)", "activity change, negative = reduced viability": "0.769% (inactive)"}, {"smiles": "CCOC(=O)N1CCN([N+]([O-])=NOc2cc(ON=[N+]([O-])N3CCN(C(=O)OCC)CC3)c([N+](=O)[O-])cc2[N+](=O)[O-])CC1", "activity change, negative = reduced viability": "4.51% (inactive)"}, {"smiles": "CC(C)(C)[C@H](NC(=O)c1ccc(N)c(Cl)c1)C(=O)N1CCC[C@@H]1C(=O)N[C@H](C#N)CC(=O)O", "activity change, negative = reduced viability": "2.61% [at 5.82 µM] (inactive)"}, {"smiles": "CN(C)CCOc1ccc(-c2nc(-c3ccc4c(c3)CCC4=NO)c(-c3ccncc3)[nH]2)cc1", "activity change, negative = reduced viability": "5.77% (inactive)"}]}, {"system": "not listed separately", "assay": "qHTS for Inhibitors of the Functional Ribonucleoprotein Complex (vRNP) of Lymphocytic Choriomeningitis Arenaviruses (LCMV): Viability assay - alamar blue signal for LCMV Primary Screen (AID 1347085; calls by dose curve; tested in HEK293 reporter line; note: nearly all actives have a fitted effect of over 80% in size)", "settings": "alamar blue viability counter-screen, LCMV vRNP screen cells; series mostly up to 57.5 µM; activity change, negative = lower viability: at the top concentration", "values": [{"smiles": "CCNC(=O)Nc1ccc(Oc2ncnc(N)c2C=NOC)cc1Cl", "activity change, negative = lower viability": "4.37% (inactive)"}, {"smiles": "Clc1cccc(-n2nnnc2NCc2ccccc2Oc2ccccn2)c1Cl", "activity change, negative = lower viability": "11.5% (inactive)"}, {"smiles": "COC(=O)N[C@H](C(=O)N1CCC[C@@H]1c1ncc(-c2ccc(-c3ccc(-c4cnc([C@@H]5CCCN5C(=O)[C@@H](NC(=O)OC)C(C)C)[nH]4)cc3)cc2)[nH]1)C(C)C", "activity change, negative = lower viability": "6.01% (inactive)"}, {"smiles": "COc1cc([C@H]2Oc3cc([C@H]4Oc5cc(O)cc(O)c5C(=O)[C@H]4O)ccc3O[C@H]2CO)ccc1O", "activity change, negative = lower viability": "23.1% (inactive)"}, {"smiles": "COc1ccc(-c2coc3cc(O)ccc3c2=O)cc1", "Potency": "inactive"}, {"smiles": "CON=C(C(=O)N[C@@H]1C(=O)N2C(C(=O)OCOC(=O)C(C)(C)C)=C(C=Cc3scnc3C)CS[C@H]12)c1csc(N)n1", "activity change, negative = lower viability": "0.77% (inactive)"}, {"smiles": "O=C(C[C@@H]1CC=CCCC(=O)O[C@H](c2ccccc2)CNC1=O)NCc1ccc(Cl)cc1", "activity change, negative = lower viability": "13.7% (inactive)"}, {"smiles": "COC1CCC(C(=O)c2ccc3nc4c(cc3c2)CCCO4)CC1", "note": "(stereo not given)", "activity change, negative = lower viability": "-7.73% (inactive)"}, {"smiles": "CN(C1CCc2c(c3ccccc3n2CC(=O)O)C1)S(=O)(=O)c1ccc(F)cc1", "note": "(stereo not given)", "activity change, negative = lower viability": "8.8% (inactive)"}, {"smiles": "CNC[C@@H](O)[C@@H](O)[C@H](O)[C@H](O)CO", "activity change, negative = lower viability": "-1.25% (inactive)"}, {"smiles": "CC(=O)O[C@]1(C(C)=O)CC[C@H]2[C@@H]3C=C(C)C4=CC(=O)CC[C@]4(C)[C@@H]3CC[C@@]21C", "activity change, negative = lower viability": "-0.551% (inactive)"}, {"smiles": "O=C1Nc2ccc(I)cc2C1=Cc1cc(Br)c(O)c(Br)c1", "activity change, negative = lower viability": "-14.5% (inactive)"}, {"smiles": "CN(C)CCC=C1c2ccccc2COc2ccc(CC(=O)O)cc21", "activity change, negative = lower viability": "7.03% (inactive)"}, {"smiles": "C=C[C@@H]1CN2CCC1C[C@@H]2C(O)c1ccnc2ccc(OC)cc12", "note": "(stereo not given in full)", "activity change, negative = lower viability": "0.465% (inactive)"}, {"smiles": "COc1cc(/C=C/C(=O)OC2CC3CCC2(C)C3(C)C)ccc1O", "note": "(stereo not given)", "activity change, negative = lower viability": "15.3% (inactive)"}, {"smiles": "COc1cc(O)c2c(c1)C(=O)c1cc(C)cc(O)c1C2=O", "activity change, negative = lower viability": "0.0974% (inactive)"}, {"smiles": "NC1CCC(Nc2nc(Nc3ccc(C(=O)N4CCCCC4)cc3)c3ncn(-c4cccc(F)c4)c3n2)CC1", "note": "(stereo not given)", "activity change, negative = lower viability": "-6.63% (inactive)"}, {"smiles": "NC(=O)NN=Cc1ccc([N+](=O)[O-])o1", "activity change, negative = lower viability": "-2.83% (inactive)"}, {"smiles": "CCOC(=O)O[C@]1(C(=O)OCCl)CC[C@@H]2[C@H]3CCC4=CC(=O)C=C[C@]4(C)[C@@H]3[C@@H](O)C[C@@]21C", "activity change, negative = lower viability": "-5.01% (inactive)"}, {"smiles": "O=C(NCc1ccccc1)[C@H](Cc1ccccc1)NC(=O)[C@@H]1O[C@@H]1C(=O)NCCc1ccc(O)cc1", "activity change, negative = lower viability": "-16.4% (inactive)"}, {"smiles": "C[N+]1(C)[C@@H]2C[C@@H](OC(=O)C(O)(c3cccs3)c3cccs3)C[C@H]1[C@@H]1O[C@@H]12", "activity change, negative = lower viability": "6.93% (inactive)"}, {"smiles": "O=C(CS(=O)Cc1ccco1)NCC=CCOc1cc(CN2CCCCC2)ccn1", "note": "(stereo not given)", "activity change, negative = lower viability": "4.87% (inactive)"}, {"smiles": "CCOC(=O)N1CCN([N+]([O-])=NOc2cc(ON=[N+]([O-])N3CCN(C(=O)OCC)CC3)c([N+](=O)[O-])cc2[N+](=O)[O-])CC1", "activity change, negative = lower viability": "5.64% (inactive)"}, {"smiles": "CC(C)(C)[C@H](NC(=O)c1ccc(N)c(Cl)c1)C(=O)N1CCC[C@@H]1C(=O)N[C@H](C#N)CC(=O)O", "activity change, negative = lower viability": "8.73% [at 5.82 µM] (inactive)"}, {"smiles": "CN(C)CCOc1ccc(-c2nc(-c3ccc4c(c3)CCC4=NO)c(-c3ccncc3)[nH]2)cc1", "activity change, negative = lower viability": "-2.58% (inactive)"}]}, {"biological_target": "Nucleoprotein (Lymphocytic choriomeningitis virus (strain Armstrong)) (UniProt P09992)", "sequence (P09992 whole entry, looked up)": "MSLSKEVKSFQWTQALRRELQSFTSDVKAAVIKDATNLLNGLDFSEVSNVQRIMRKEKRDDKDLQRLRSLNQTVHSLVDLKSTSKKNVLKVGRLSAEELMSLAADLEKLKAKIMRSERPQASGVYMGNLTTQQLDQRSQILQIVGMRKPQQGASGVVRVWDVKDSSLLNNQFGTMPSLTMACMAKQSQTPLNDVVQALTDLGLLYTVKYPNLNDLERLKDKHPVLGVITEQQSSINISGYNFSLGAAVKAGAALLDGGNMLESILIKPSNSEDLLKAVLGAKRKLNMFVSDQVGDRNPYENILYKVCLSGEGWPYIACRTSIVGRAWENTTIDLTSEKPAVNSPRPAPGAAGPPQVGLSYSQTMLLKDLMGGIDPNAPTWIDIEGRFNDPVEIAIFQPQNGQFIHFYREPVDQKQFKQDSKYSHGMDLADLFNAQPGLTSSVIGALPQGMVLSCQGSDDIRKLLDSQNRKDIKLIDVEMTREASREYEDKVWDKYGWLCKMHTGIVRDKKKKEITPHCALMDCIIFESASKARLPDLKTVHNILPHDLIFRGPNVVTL", "assay": "qHTS for Inhibitors of the Functional Ribonucleoprotein Complex (vRNP) of Lymphocytic Choriomeningitis Arenaviruses (LCMV): LCMV Primary Screen - GLuc reporter signal (AID 1347086); note: nearly all actives have a fitted effect of over 70% in size", "settings": "LCMV minigenome vRNP cell assay, Gaussia luciferase reporter; series mostly up to 57.5 µM; activity change, negative = inhibition: at the top concentration", "values": [{"smiles": "CCNC(=O)Nc1ccc(Oc2ncnc(N)c2C=NOC)cc1Cl", "activity change, negative = inhibition": "10.9% (inactive)"}, {"smiles": "Clc1cccc(-n2nnnc2NCc2ccccc2Oc2ccccn2)c1Cl", "activity change, negative = inhibition": "2.34% (inactive)"}, {"smiles": "COc1cc([C@H]2Oc3cc([C@H]4Oc5cc(O)cc(O)c5C(=O)[C@H]4O)ccc3O[C@H]2CO)ccc1O", "activity change, negative = inhibition": "6.83% (inactive)"}, {"smiles": "COc1ccc(-c2coc3cc(O)ccc3c2=O)cc1", "Potency": "inactive"}, {"smiles": "CON=C(C(=O)N[C@@H]1C(=O)N2C(C(=O)OCOC(=O)C(C)(C)C)=C(C=Cc3scnc3C)CS[C@H]12)c1csc(N)n1", "activity change, negative = inhibition": "24.6% (inactive)"}, {"smiles": "O=C(C[C@@H]1CC=CCCC(=O)O[C@H](c2ccccc2)CNC1=O)NCc1ccc(Cl)cc1", "activity change, negative = inhibition": "5.78% (inactive)"}, {"smiles": "COC1CCC(C(=O)c2ccc3nc4c(cc3c2)CCCO4)CC1", "note": "(stereo not given)", "activity change, negative = inhibition": "13.5% (inactive)"}, {"smiles": "CN(C1CCc2c(c3ccccc3n2CC(=O)O)C1)S(=O)(=O)c1ccc(F)cc1", "note": "(stereo not given)", "activity change, negative = inhibition": "21.8% (inactive)"}, {"smiles": "CNC[C@@H](O)[C@@H](O)[C@H](O)[C@H](O)CO", "activity change, negative = inhibition": "51.7% (inactive)"}, {"smiles": "CC(=O)O[C@]1(C(C)=O)CC[C@H]2[C@@H]3C=C(C)C4=CC(=O)CC[C@]4(C)[C@@H]3CC[C@@]21C", "activity change, negative = inhibition": "35.7% (inactive)"}, {"smiles": "O=C1Nc2ccc(I)cc2C1=Cc1cc(Br)c(O)c(Br)c1", "activity change, negative = inhibition": "2.91% (inactive)"}, {"smiles": "CN(C)CCC=C1c2ccccc2COc2ccc(CC(=O)O)cc21", "activity change, negative = inhibition": "74.2% (inactive)"}, {"smiles": "C=C[C@@H]1CN2CCC1C[C@@H]2C(O)c1ccnc2ccc(OC)cc12", "note": "(stereo not given in full)", "activity change, negative = inhibition": "-3.13% (inactive)"}, {"smiles": "COc1cc(/C=C/C(=O)OC2CC3CCC2(C)C3(C)C)ccc1O", "note": "(stereo not given)", "activity change, negative = inhibition": "-0.306% (inactive)"}, {"smiles": "COc1cc(O)c2c(c1)C(=O)c1cc(C)cc(O)c1C2=O", "activity change, negative = inhibition": "1.98% (inactive)"}, {"smiles": "NC1CCC(Nc2nc(Nc3ccc(C(=O)N4CCCCC4)cc3)c3ncn(-c4cccc(F)c4)c3n2)CC1", "note": "(stereo not given)", "activity change, negative = inhibition": "33.4% (inactive)"}, {"smiles": "NC(=O)NN=Cc1ccc([N+](=O)[O-])o1", "activity change, negative = inhibition": "-21.2% (inactive)"}, {"smiles": "CCOC(=O)O[C@]1(C(=O)OCCl)CC[C@@H]2[C@H]3CCC4=CC(=O)C=C[C@]4(C)[C@@H]3[C@@H](O)C[C@@]21C", "activity change, negative = inhibition": "57.4% (inactive)"}, {"smiles": "C[N+]1(C)[C@@H]2C[C@@H](OC(=O)C(O)(c3cccs3)c3cccs3)C[C@H]1[C@@H]1O[C@@H]12", "activity change, negative = inhibition": "23.3% (inactive)"}, {"smiles": "O=C(CS(=O)Cc1ccco1)NCC=CCOc1cc(CN2CCCCC2)ccn1", "note": "(stereo not given)", "activity change, negative = inhibition": "74.5% (inactive)"}, {"smiles": "CCOC(=O)N1CCN([N+]([O-])=NOc2cc(ON=[N+]([O-])N3CCN(C(=O)OCC)CC3)c([N+](=O)[O-])cc2[N+](=O)[O-])CC1", "activity change, negative = inhibition": "4.46% (inactive)"}, {"smiles": "CC(C)(C)[C@H](NC(=O)c1ccc(N)c(Cl)c1)C(=O)N1CCC[C@@H]1C(=O)N[C@H](C#N)CC(=O)O", "activity change, negative = inhibition": "63.3% [at 5.82 µM] (inactive)"}, {"smiles": "CN(C)CCOc1ccc(-c2nc(-c3ccc4c(c3)CCC4=NO)c(-c3ccncc3)[nH]2)cc1", "activity change, negative = inhibition": "-2.8% (inactive)"}]}]}
